Experimental data taken from PubChem BioAssay (NCI).
The panel holds about 83,000 compounds, 20% with a hit somewhere; the sample as a whole holds those more often.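 Single-dose data. Exposure time 48 hours. Values below 10 considered active.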 Calls of active or inactive are those of the source.

Columns and labels:
Assay in all cases: NCI-60 one-dose screen, 48 h (100 = growth as untreated, 0 = no growth, -100 = all killed)
BT-549 breast = conditions: 10 µM unless noted
MDA-MB-435 melanoma = conditions: 10 µM unless noted
SW-620 colon = conditions: 10 µM unless noted
MCF7 breast = conditions: 10 µM
HCT-116 colon = conditions: 10 µM unless noted
HCC-2998 colon = conditions: 10 µM unless noted
KM12 colon = conditions: 10 µM unless noted

Measured: growth

COc1ccc(/C=C2\N=C(c3ccccc3)N(c3ccc(-c4nc5ccc(C)cc5s4)cc3)C2=O)cc1
inactive: BT-549 breast 92.8% | MDA-MB-435 melanoma 86.9% | SW-620 colon 101% | MCF7 breast 77.1% | HCT-116 colon 85.9% | HCC-2998 colon 96% | KM12 colon 72.1%

CCCCC(O)(c1ccc(Cl)cc1)C(CN1CCOCC1)c1ccc(Cl)cc1 (stereo not drawn)
inactive: BT-549 breast 59.5% | MDA-MB-435 melanoma 26.2% | SW-620 colon 47.1% | MCF7 breast 17.7% | HCT-116 colon 33.2% | HCC-2998 colon 24.6% | KM12 colon 32.5%

O=c1cc(NC2CCN(CCCc3ccccc3)CC2)c2cc(Cl)ccc2o1
inactive: BT-549 breast 17.8%
active: MDA-MB-435 melanoma -8.02% | SW-620 colon 6.98% | MCF7 breast 3.46% | HCT-116 colon 8.12% | HCC-2998 colon -6.89% | KM12 colon 0.149%

Fc1ccc(Oc2ccc(Nc3ncnc4onc(-c5ccccc5)c34)cc2)cc1
inactive: BT-549 breast 78.6% | MDA-MB-435 melanoma 103% | SW-620 colon 95% | MCF7 breast 94.5% | HCT-116 colon 99.1% | HCC-2998 colon 105% | KM12 colon 99.5%

O=S(=O)(c1ccccc1)n1cc2c(c1-c1ccccc1)CCc1sc(Nc3ccccc3)nc1-2
inactive: BT-549 breast 103% | MDA-MB-435 melanoma 88% | SW-620 colon 94.4% | MCF7 breast 72.9% | HCT-116 colon 83.3% | HCC-2998 colon 110% | KM12 colon 82.7%

O=Cc1c(OCc2cnnn2CC(=O)Nc2ccc(Cl)cc2)ccc2ccccc12
inactive: BT-549 breast 90.4% | MDA-MB-435 melanoma 104% | SW-620 colon 99.2% | MCF7 breast 81.5% | HCT-116 colon 104% | HCC-2998 colon 111% | KM12 colon 101%

S=C1CCCC(=S)N1
inactive: BT-549 breast 102% | MDA-MB-435 melanoma 106% | SW-620 colon 105% | MCF7 breast 105% | HCT-116 colon 102% | HCC-2998 colon 111% | KM12 colon 105%

N#C/C(=C\c1c(-c2ccccc2)[nH]c2ccccc12)S(=O)(=O)c1ccccc1
active: MDA-MB-435 melanoma 7.27%
inactive: BT-549 breast 51.7% | SW-620 colon 28.6% | MCF7 breast 14% | HCT-116 colon 36.8% | HCC-2998 colon 57% | KM12 colon 25.1%

O=C(Nc1ncc(Cc2cccc(C(F)(F)F)c2)s1)C1COc2ccccc2O1 (stereo not drawn)
inactive: BT-549 breast 90.7% | MDA-MB-435 melanoma 59.1% | SW-620 colon 81% | MCF7 breast 81.8% | HCT-116 colon 83.3% | HCC-2998 colon 98.5% | KM12 colon 76%

COc1ccc(C2Nc3ncnc(N)c3N=C3c4ccccc4C(=O)C32)cc1 (stereo not drawn)
inactive: BT-549 breast 94.3% | MDA-MB-435 melanoma 96.9% | SW-620 colon 103% | MCF7 breast 95.5% | HCT-116 colon 95.7% | HCC-2998 colon 104% | KM12 colon 110%

COc1cc(C(=O)O/N=C(\N)Cc2cccc3ccccc23)cc(OC)c1OC
active: MDA-MB-435 melanoma -85.2% | SW-620 colon -76.7% | MCF7 breast -85.7% | HCT-116 colon -71.4% | HCC-2998 colon -82.5% | KM12 colon -68.4%
inactive: BT-549 breast 56.4%

O=C1C(Cl)=C(NCc2ccco2)C(=O)c2ccccc21
active: MDA-MB-435 melanoma -38.4%
inactive: BT-549 breast 103% | SW-620 colon 99.7% | MCF7 breast 22% | HCT-116 colon 80.5% | HCC-2998 colon 97.9% | KM12 colon 62.6%

O=[N+]([O-])c1cc2c(ccc3occc32)o1
inactive: BT-549 breast 22% | SW-620 colon 27.6% | HCC-2998 colon 10.9% | KM12 colon 28.6%
active: MDA-MB-435 melanoma -75.1% | MCF7 breast 9.95% | HCT-116 colon 7.94%

COc1ccc(-c2nsc3c2NC(=O)CC3c2ccc3c(c2)OCCO3)cc1 (stereo not drawn)
active: MDA-MB-435 melanoma -46.6%
inactive: BT-549 breast 27.8% | SW-620 colon 35.7% | MCF7 breast 24.7% | HCT-116 colon 12.7% | HCC-2998 colon 33.5% | KM12 colon 20.6%
